Laboratory results reported in the supplement of paper PMC6555819.

Key:
Assay in all cases: PBM binding z-score (relative to random genomic background probes); higher = stronger binding; sequences stand for … in GC…GCGATTGACAGCGTAGAATGAAGG
[1] = tested on: RARb homodimer (NR concentration 270 nM)
In short: (§1)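 Antibodies against each partner of ligand-free nuclear receptor dimers (one per run) detected binding on custom Agilent 4×180K protein-binding microarrays after 1 h incubation. The double-stranded probes had 34-nt variable regions carrying direct-repeat seeds, single-nucleotide variants, half-site ablations and random human genomic background sequences. Binding z-scores, from regression-normalized fluorescence, use the random background probes as reference.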

[2] = tested on: RARg:RXRa (NR concentration 270 nM, RXRa partner concentration 90 nM)
In short: as §1

[3] = tested on: RARg homodimer (NR concentration 270 nM)
In short: as §1

[4] = tested on: RXRa DBDmut IVT, anti-RXR (DBD mutation: RXRa K156A/R161A, NR concentration 90 nM)
In short: as §1

[5] = tested on: RXRa homodimer (NR concentration 180 nM)
In short: as §1

[6] = tested on: THRa:RXRa (NR concentration 90 nM, RXRa partner concentration 90 nM)
In short: as §1

[7] = tested on: THRa homodimer (NR concentration 90 nM)
In short: as §1

[8] = tested on: VDR homodimer (NR concentration 270 nM)
In short: as §1

Sequence	PBM binding z-score [1]	PBM binding z-score [2]	PBM binding z-score [3]	PBM binding z-score [4]	PBM binding z-score [5]	PBM binding z-score [6]	PBM binding z-score [7]	PBM binding z-score [8]
CAAGCTAGGTCACGAAAGGTCAAAGTCGAATGAC	5.98	8.18	8.58	2.43	8.62	5.11	2.29	3.61
CCTAGCAGGCCAGGGTCACTCATGCATTTCGCTT	2.68	2.82	1.97	0.745	2.96	2.79	1.04	1.31
TAGCCTAGGTCAGATCGGGCCAGTGTACGCTATA	2.17	2.57	3.6	-0.434	1.23	4.03	-0.0774	-0.614
TCGAGTAGGTGACCAATGGGGCATTCAGCTTTCT	0.62	0.353	0.0885	-0.0137	0.185	-0.147	-0.979	-0.776
CCTAGTTGGTCAAGGTCACAAACGCTATAGGTAC	4	4.1	4.24	1.87	4.02	4	3.57	3.9
CTCGAAAGTTCGGTTGAGGTGAGTATACGGATAA	1.12	0.738	0.973	1.24	0.161	4.57	1.37	0.742
TAGCCTAGGTCATTGGCCCAGTATAGTACGCATC	2.57	3.61	4.14	1.51	2.56	2.76	0.907	0.973
TCTGCTAGGACAACGATGGTCAGCTAATCTGCTA	-0.669	-0.181	0.34	0.112	-0.495	0.316	-0.704	-0.943
CGTCCAAGCTCAAGGTCAGTGAAAGAGACTCGAA	3.16	2.55	3.24	0.755	1.81	2.87	1.83	1.18
CTACCAAGGTGACCAAGGTCGTTGATTACTATTC	1.86	1.47	1.08	1.1	1.66	2.92	1.76	2.06
TCTATTAGTTGATTAGGACAACCGAAACAGCGGA	0.549	0.758	0.926	1.39	0.79	1.84	1.63	1.03
TCTCGGAGGACCCGAAGGTCAGAGCTTTCCAGAG	2.83	2.16	1.76	-0.207	1.82	1.62	-0.184	-0.145
ATCTCTAGGTAAAGATGGTTCAGTGAATGCAAAT	-0.0603	0.324	0.292	-0.0269	0.0778	0.592	0.0966	0.095
ATCTCAAGGTAACCAAGTTCAGTGAATGCCGAAC	1.51	1.21	1.06	1.01	0.816	2.24	1.06	3.2
CGAACTAGGTCATTGACAGGACAGAGAATAGTAA	2.47	4.41	4.12	2.25	2.5	2.8	0.787	1.26
GGAACGAGGGCAAAGTTGATAGCCTCTGTCGACG	1.42	2.14	1.91	2.49	1.84	1.35	-0.295	1.54
AGTCAAAGATCATCTAGGTAACGTAAGATATGCT	-0.47	0.163	0.343	-0.336	0.746	1.07	-0.24	-0.621
TGAATGAGGGTATAAGATCAGGGAACGTTGCAAA	-0.0361	0.617	0.546	-0.155	0.383	0.461	-0.277	0.159
GTACCAAGGTGAATAGGTCGTTGAGGAGTAGGCG	1.97	2.83	1.46	-0.482	1.63	1.76	0.714	0.676

Sequence	PBM binding z-score [1]	PBM binding z-score [2]	PBM binding z-score [3]	PBM binding z-score [4]	PBM binding z-score [5]	PBM binding z-score [6]	PBM binding z-score [7]	PBM binding z-score [8]
TAGCCTAGGTCATGCGGGCCAGTAGAGTGTCGGC	3.12	3.98	4.71	0.541	3.5	2.96	0.801	0.486
GCTTACGGGTCGAAGGTTATAGCATGAATAGAAT	0.86	2.31	1.28	0.891	3.72	1.55	-0.161	0.682
ATCTCTAGGTAAAGATAGTTCAATGAATGCAAAT	1.4	1.08	1.05	0.373	0.737	1.05	-0.0901	1.15
CTGCCTAGGTCAGGGCCAGTATAGGAGGAACGTT	2.43	2.85	3.61	-0.445	1.25	1.88	0.182	-0.173
CCTGGTTGGTCAGGAGGTCACACACCGGATATGA	4.02	4.98	4.31	0.0446	4.57	3.37	2.1	2.44
GGAACGAGGGCATTCGAGTTTATAGCATGGCGAT	0.829	1.22	1.53	3.83	0.915	3.48	-0.483	4.64
CCTTACGGGTCACTCCCGGTTATAGCATCGGAGT	2.94	4.42	4.31	1.43	4.33	3.71	0.272	1.14
TCTATTAATTGATTAGGGCAACCGAAACAGCGGA	0.555	0.404	0.432	0.717	0.315	0.691	0.741	1.36
GATACAGGCTCAGCTAGAGGCCAGAGTATGGAAA	-0.469	-0.109	-0.0931	-0.906	-0.529	-1.13	-0.801	-0.924
AGTCAAAGTTCACTAGGTAGCGTAAGATTCAGCT	3.47	4.95	5.68	4.01	3.68	1.66	-0.346	3.7
CCTCGGAGGACAGAAAGTCAGAGCTGTCCGCTTT	-0.167	-0.265	0.0547	-0.146	-0.788	-0.441	-0.747	-0.657
CGTCCAAGGTCAATGCTAGGTCAGTAAAAGCATT	4.89	7.54	6.94	3.31	5.24	4.28	2.63	2.92
TCATATAGGAAAACAGGTGAAAGTCCGTAAGTTA	0.455	0.219	0.0668	1.81	1.17	0.338	0.187	0.639
AACGAAAGGTCGAGGTGAGTATAGAGAAAGGGAA	2.86	4.68	4.73	0.969	5.03	2.96	0.451	0.21
GCATATAGGTAAGACAAGGTGAAAGTCCGATTGT	0.617	0.376	0.405	0.267	0.545	3.81	0.676	-0.12
ATCGAAAGGTCGACGAGGTGAGGATACACCGTTT	3.11	4.27	4.37	1.15	4.45	4.09	2.24	1.2
TAATATAGGTAAACAGGTGAAAGTCCGTAAGTTA	0.737	0.857	0.756	0.169	1.26	0.862	0.313	0.444
GGAACGAGGGCATTCCAGTTGATAGCATGGCGAT	0.706	1.1	1.38	3.25	0.797	3.1	-0.0583	2.61
AGTCAAAGTTCACTAGGTAACGTGAGATTCAGCT	3.59	4.82	5.55	3.83	3.61	1.87	0.0345	3.17

Sequence	PBM binding z-score [1]	PBM binding z-score [2]	PBM binding z-score [3]	PBM binding z-score [4]	PBM binding z-score [5]	PBM binding z-score [6]	PBM binding z-score [7]	PBM binding z-score [8]
GTACCAAGGTGAATAGGTCGTTGCTGAGTAGGCG	1.71	2.56	1.13	-0.0766	1.53	1.8	0.155	-0.166
ACAGACAGGTGATGAAGGTAACTCTGGCTATCAT	-0.162	0.325	0.249	-0.432	0.387	0.0574	-0.327	-0.648
TCGTGTAGGTTAGGGGCATTCAGAATGGCGTCGA	1.37	0.648	0.819	1.09	0.961	1.3	0.787	0.922
ATCTCTAGGTAAAGATAGTCCAGTGAATGCAAAT	-0.17	0.22	0.658	0.0705	0.108	0.341	0.315	0.0378
TAGCCTACGTCATGCGGGCCAGTATAGTGTCGGC	-0.71	-0.452	-0.536	-0.98	-0.341	-1.7	-0.856	-1.16
CGAACTAGGTCATTGACAGGACAGTGAATAGTAA	2.71	4.63	4.21	2.33	2.61	2.98	0.802	0.793
TGACAAAGTTCAAAGGTAACGTAAGTATCCACAC	3.83	6.01	5.91	4.38	6.68	3.36	-0.0359	4.23
GATACAGGGTCAGCTAGAGGCCAAAGTATGGAAA	3.52	7.25	5.27	1.21	4.76	3.25	0.447	1.3
TCTGGTAGGTCAGTTGGTCAGCTAACGAGCTGCC	2.92	3.09	3.99	0.902	1.37	0.644	0.0551	0.292
CAAACTAGGTCACGAAAGGTCAAAGGCGAATGAC	5.95	8.09	8.64	1.99	8.7	5.15	2.55	3.38
ACTGACAGGTGATGAAGGTAACTCAGGCTATCAT	-0.0164	0.199	0.358	-0.478	0.16	0.769	-0.122	-0.152
CCTAGCACGCCAATCTGGGTCACTCAAGGCTTGA	1.94	0.768	0.494	0.349	0.974	2.61	0.789	0.435
GCACACAGGTGAAACGCAGGTAACTCAGGGTGGC	0.327	1.15	0.263	-0.192	0.954	1.47	-0.486	-0.299
CGACCAAGGTCATAGGAGGTCAGTGAAGACAGAT	5.12	6.79	7.3	3.53	6.92	5.03	2.69	4.77
ATATGTACGTTAAGGGTCATTCAGGTTGGTTCGC	3.82	3.89	2.96	2.12	4.64	3.3	1.45	4.32
TCATATAGGTAAATGCTAGGTGAAAGCCCGATCT	0.272	0.503	0.325	1.5	0.914	1.29	0.116	-0.161
ATTAGCAGGCCAAGTTTGGGTCACTCAAACAAAG	2.04	2.39	1.91	0.00898	0.882	2.69	0.986	0.34
TAGCCTAGCTCATGGGCCAGTATACCACGCGAAC	-0.141	-0.422	-0.314	-1.22	-0.408	-0.643	-0.48	-0.464
